Source: PubChem (National Center for Advancing Translational Sciences (NCATS))
In the library only some 11% were active in any assay of this set; here they are far more common.
ALDH1A1 inh: inhibitors of human aldehyde dehydrogenase 1A1; Purified ALDH1A1, NADH fluorescence, propionaldehyde substrate; AID 1030; Potency, µM (highest dose often 75.3 µM), usual class: inhibitors; P00352; 220,000 tested, 7.3% active
Target sequence (P00352 whole entry, looked up): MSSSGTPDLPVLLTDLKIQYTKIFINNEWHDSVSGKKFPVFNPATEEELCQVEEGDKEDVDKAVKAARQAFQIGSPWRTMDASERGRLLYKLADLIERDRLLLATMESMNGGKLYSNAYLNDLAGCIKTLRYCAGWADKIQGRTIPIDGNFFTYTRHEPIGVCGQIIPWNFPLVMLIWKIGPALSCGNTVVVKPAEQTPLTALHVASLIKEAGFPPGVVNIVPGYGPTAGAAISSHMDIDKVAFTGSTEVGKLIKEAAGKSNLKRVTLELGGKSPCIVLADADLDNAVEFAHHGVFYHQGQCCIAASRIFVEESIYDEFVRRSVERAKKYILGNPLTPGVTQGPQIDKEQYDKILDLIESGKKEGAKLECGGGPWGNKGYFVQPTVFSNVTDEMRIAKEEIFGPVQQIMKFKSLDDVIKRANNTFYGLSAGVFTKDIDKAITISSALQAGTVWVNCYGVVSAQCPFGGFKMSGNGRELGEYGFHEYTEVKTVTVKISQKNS
PNC inhibitor: inhibitors of perinucleolar compartment assembly; PC3M PTB-GFP, PNC prevalence imaging, 16 h; hits give low values; activity change (PNC), negative = inhibition, % at 10 µM; 140,000 tested, 3.1% active;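 active = readout at or below -70, meaning at least 70% loss of cells showing the perinucleolar compartment, a nuclear body marking cancer cells; inconclusive = readout between -30 and a set limit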
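PC3M cells stably expressing PTB-GFP, 750–1000 cells/well, treated 16 h at 37 °C with compound (23 nl of library stock), in duplicate. After paraformaldehyde fixation and Hoechst stain, imaged at 20x; PNC prevalence scored by image analysis.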
HPGD inh: blocks human HPGD enzyme activity. 150,000 tested, 4.3% active. purified HPGD, NADH fluorescence kinetic, PGE2 substrate. P15428. Potency, µM, actives largely listed as inhibitors
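NADH formation kinetics: reaction with 30 uM PGE2 and 1 mM NAD+ (final), 20 nM enzyme, Tris-HCl pH 8 with Tween 20, after 15 min compound preincubation at room temperature. Fluorescence change, last versus first of five reads.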
Of the large screens only hits and unclear results are named; the others gave an inactive call. Unless noted, calls follow the shape of the dose curve; as a rule, active = well fitted inhibition curve with a large enough effect (not every such curve was filed as active); inconclusive = small, poorly fitted or top-dose-only effect, or another doubt; inactive = no such curve, though single readings can be large or run the other way.

CC(C)C[C@@H](CC(=O)N[C@H](CC(=O)N[C@@H]1CCCC[C@H]1C(=O)N[C@H](CC(=O)N[C@@H](CCC(=O)O)CC(=O)O)CC(C)C)C(C)C)NC(=O)[C@@H]1CNCC[C@H]1N	ALDH1A1 inh inconclusive (no result: PNC inhibitor)
Cc1ccc(OCC2Cn3c(nc4c3c(=O)[nH]c(=O)n4C)O2)cc1 (stereo unspecified)	PNC inhibitor -103
CCOC(=O)N1CCN(C(=O)CSc2ccccc2)CC1	ALDH1A1 inh inconclusive, HPGD inh 10µM
CCn1c(SCc2nc(-c3ccc(OC)c(OC)c3)no2)nnc1-c1cccs1	none
CCOc1ccc(/C=C/C2=CC(C)(C)NC(=S)N2)cc1	ALDH1A1 inh 12.6µM (no result: PNC inhibitor, HPGD inh)
Cc1cc(NC(=O)c2cc(C3CC3)on2)no1	none (no result: PNC inhibitor, HPGD inh)
Cc1ccc(S(=O)(=O)N2CCN(C(=O)N3CCOCC3)C2c2ccc(N(C)C)cc2)cc1 (stereo unspecified)	ALDH1A1 inh 0.63µM, PNC inhibitor inconclusive
CC(C)(C)NC(=O)CCCSc1nc2ccccc2s1	none (no result: PNC inhibitor, HPGD inh)
COc1ccccc1OCC(=O)Nc1ccc(S(=O)(=O)N2CCCCCC2)cc1	HPGD inh inconclusive
CC(Oc1ccc(Br)cc1)C(=O)NCc1cccnc1 (stereo unspecified)	none (no result: PNC inhibitor)
C=CCSc1nnc(NC(=O)c2ccc(S(=O)(=O)NCC3CCCO3)cc2)s1 (stereo unspecified)	ALDH1A1 inh inconclusive, HPGD inh 18µM
CC1CC(C)CN(CCCNC(=O)Cc2c(C(=O)O)n(C)c3ccccc23)C1 (stereo unspecified)	none
Cc1ccc(/C=C2\CCC3=C2OC(N)=C(C#N)C3c2ccc(C)cc2)cc1 (stereo unspecified)	ALDH1A1 inh inconclusive, PNC inhibitor inconclusive
COc1ccc(/C=C/C(=O)c2ccc[nH]2)cc1OC	none
N[C@@H](CSS(=O)(=O)O)C(=O)O	HPGD inh 28µM (no result: PNC inhibitor)
CCOC(=O)CSc1nnc(CSc2nc3ccccc3c(=O)[nH]2)n1-c1ccccc1	ALDH1A1 inh inconclusive, HPGD inh 4.5µM
N#Cc1nn(-c2ccccc2)nc1N1CCCCC1	ALDH1A1 inh inconclusive, HPGD inh inconclusive
Cn1c(Cc2ccccc2)nnc1SCC(=O)Nc1ccccc1N1CCOCC1	none
CCc1ccc(-c2ccc(C(=O)C(F)(F)F)[nH]2)cc1	PNC inhibitor inconclusive
COC(=O)c1c(C)[nH]c(O)c1C=Nc1ccc(C(C)C)cc1	ALDH1A1 inh inconclusive, HPGD inh 25µM
O=C1NC(Nc2nccs2)(C(F)(F)F)C(=O)N1CCc1ccccc1 (stereo unspecified)	none
Cc1ccc(S(=O)(=O)CCSC(=N)N)cc1	ALDH1A1 inh 0.11µM (no result: PNC inhibitor, HPGD inh)
CC1CC(C)CN(c2cc(=O)n(Cc3ccc(F)cc3)c(=O)[nH]2)C1 (stereo unspecified)	ALDH1A1 inh inconclusive
COc1ccc(C(=O)c2ccccc2)c(OCC(=O)N(C)C)c1	none (no result: PNC inhibitor, HPGD inh)
Cc1ccc(-n2cc(C(C)(C)C)[nH]c2=S)cc1	none
COc1ccc(-c2nc(-c3ccccc3)ncc2S(C)(=O)=O)cc1	none (no result: PNC inhibitor, HPGD inh)
Clc1ccc(CSc2ncnc3nc[nH]c23)cc1	none
Cc1cc(C2N=C(N)Nc3nc4ccccc4n32)c(C)n1-c1ccccc1Cl (stereo unspecified)	ALDH1A1 inh 1.1µM, PNC inhibitor -99
O=c1[nH]c(SCc2ccc([N+](=O)[O-])cc2)nc2[nH]ncc12	none (no result: PNC inhibitor, HPGD inh)
CC1(C)Cc2cccc(OCC(=O)Nc3cc(C(F)(F)F)ccc3N3CCOCC3)c2O1	ALDH1A1 inh inconclusive, PNC inhibitor inconclusive
Cc1cccc(-c2ncc(CN3CCN(CCC(C)C)C(CCO)C3)cn2)c1 (stereo unspecified)	none (no result: PNC inhibitor, HPGD inh)
Cc1ccc(-n2nnc(-c3nccs3)n2)cc1	none (no result: PNC inhibitor, HPGD inh)
Fc1ccc(Nc2ccnc(-c3ccc4c(c3)OCO4)n2)cc1	none (no result: PNC inhibitor, HPGD inh)
C=CCSCC(N)C(=O)O (stereo unspecified)	ALDH1A1 inh inconclusive (no result: PNC inhibitor)
CCNC(=S)N/N=C/c1ccc(OCc2ccc(C(=O)OC)cc2)cc1	none
O=C(Oc1ccc(OC(=O)c2ccco2)c(S(=O)(=O)c2ccc(Br)cc2)c1)c1ccco1	ALDH1A1 inh inconclusive, PNC inhibitor -100, HPGD inh 28µM
CCn1cc(C(=O)NCc2ccc3c(c2)OCO3)c(=O)c2cc(F)c(N3CCN(C(=O)c4ccco4)CC3)cc21	ALDH1A1 inh inconclusive, HPGD inh inconclusive
COc1cc2cc(C(c3nnnn3C(C)(C)C)N3CCC(C)CC3)c(=O)[nH]c2cc1OC (stereo unspecified)	ALDH1A1 inh inconclusive, HPGD inh inconclusive
CC(C)COc1cccc(C(=O)NC(=S)NCc2cccnc2)c1	ALDH1A1 inh inconclusive (no result: HPGD inh)
CN1CCN(c2ccccc2NC(=O)C(Cc2ccccc2)n2cccc2)CC1 (stereo unspecified)	none
COCCNC(=O)/C(C#N)=C/C=C/c1ccccc1[N+](=O)[O-]	none (no result: PNC inhibitor, HPGD inh)
O=C1CSC(c2ccccc2)N1c1cccnc1 (stereo unspecified)	none (no result: PNC inhibitor, HPGD inh)
COCc1cc(=O)[nH]c(Sc2c(-c3ccccc3)c3ccc(Cl)cc3[nH]c2=O)n1	none
CC1(C)CC(=O)c2cc3c(N)c(C(=O)NCc4ccccc4)sc3nc2C1	ALDH1A1 inh inconclusive
CC(C)(C)c1ccc(C(=O)NNC(=O)C2CCCCC2)cc1	ALDH1A1 inh inconclusive
COC(=O)c1ccc(C(=O)OC)c(NC(=O)COC(=O)CC2CC3CCC2C3)c1 (stereo unspecified)	ALDH1A1 inh inconclusive, HPGD inh inconclusive
COc1cc(/C=C(\C#N)C(=O)NCC2CCCO2)ccc1O (stereo unspecified)	ALDH1A1 inh inconclusive
CC(=O)c1ccc(NC(=O)c2ccn(C(=O)OCC(C)C)n2)cc1	none
N#CC1=C(Nc2ccccc2)SC=C(c2ccccc2)N=C1N1CCOCC1	ALDH1A1 inh 25.1µM
Cc1cc(C)c2c(c1)N[C@H](c1cccs1)[C@@H]1CCO[C@H]21	none (no result: PNC inhibitor, HPGD inh)
Cc1cccn2c(=O)c(/C=C(\C#N)C(=O)NCc3ccco3)c(N3CCCCC3)nc12	ALDH1A1 inh 14µM, HPGD inh 32µM
CCN(CC)c1ccc2c(c1)C(=O)N(C)C2=O	ALDH1A1 inh inconclusive, HPGD inh 18µM
Cc1[nH]nc(SCC(=O)NCc2ccc(Cl)cc2)c1[N+](=O)[O-]	none
CCOc1ccccc1NC(=O)COn1nnc2ccc(Cl)cc21	ALDH1A1 inh 16µM, PNC inhibitor inconclusive, HPGD inh inconclusive
Cc1sc2nc(C3CC3)nc(SCC(=O)N3CCc4ccccc4C3)c2c1C	ALDH1A1 inh 14µM, PNC inhibitor inconclusive, HPGD inh inconclusive
Cc1cc(C)c2cc3c(N)c(C(=O)Nc4c(C)[nH]c(=O)[nH]c4=O)sc3nc2c1	HPGD inh inconclusive
CC1Cc2nc(SCC(=O)Nc3nc4ccccc4s3)n(C)c(=O)c2S1 (stereo unspecified)	none
O=c1cc(CN2CCN(C/C=C/c3ccccc3)CC2)c2cc(O)ccc2o1	ALDH1A1 inh 31.6µM, PNC inhibitor inconclusive
O=C(CCSc1nc(-c2ccco2)cc(C(F)(F)F)n1)N1CCN(c2ccccn2)CC1	ALDH1A1 inh inconclusive, PNC inhibitor inconclusive
CS(=O)(=O)N1CC(C(=O)NC2CC2)Oc2ccc(Cl)cc21 (stereo unspecified)	none
O=C1NCCN1C(=O)N(c1ccccc1)c1ccccc1	ALDH1A1 inh inconclusive, PNC inhibitor -124
O=C(c1cccs1)N1N=C(c2ccccc2)CC1c1ccccc1 (stereo unspecified)	PNC inhibitor -105, HPGD inh inconclusive
COc1cccc(-c2noc(C3CCCN(C(=O)Cc4ccccc4)C3)n2)c1 (stereo unspecified)	ALDH1A1 inh 13µM
CCN1CCN(C(=O)C2c3cc(OC)c(OC)cc3C(=O)N(C)C2c2ccc(SC)cc2)CC1 (stereo unspecified)	ALDH1A1 inh inconclusive, PNC inhibitor -100
Cc1ccc(C(=O)c2cc([N+](=O)[O-])ccc2N2CCCCC2)cc1	ALDH1A1 inh 20µM, PNC inhibitor -110
CC1CCN(C(=S)NC(=O)c2ccccc2)CC1	none
O=C([C@H](Cc1ccccc1)NS(=O)(=O)c1ccc(Cl)cc1)N1CC[C@@]2(O)CCCC[C@H]2C1	ALDH1A1 inh inconclusive
COc1ccc(CN2CCN(C(=O)c3cc(OC)c(OC)c(OC)c3)CC2)cc1OC	PNC inhibitor -100
